Results on five compounds are retold here after PubChem BioAssay.

Activity calls are given as the source filed them.

In test [1] the test system is Plasmodium falciparum Sir2 (PF13_0152, Sir2A). Kind of test: pfSir2 binders on small-molecule microarrays, primary screen, biochemical, small-molecule microarray, 635 nm fluorescence (AID 1098).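 Further: score merges spot fluorescence intensity with its signal-to-noise ratio.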 The note with it: small-molecule microarray binding, fluorescence 635 nm; higher = more signal.
Test [2] in a line: small-molecule microarray binders of probe aDKK1, primary screen, biochemical, biotinylated probe, 635/667 nm fluorescence (AID 1099).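 Further: score merges 667nm spot fluorescence with signal to noise across triplicate slides.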 The note with it: higher = more signal.
A short description of test [3]: small-molecule microarray binders of probe aCHRDL2, primary screen, biochemical, biotinylated probe, 635/667 nm fluorescence (AID 1100). The note with it: higher = more signal.
Test [4] in a line: splicing luciferase reporter signal modulators, primary screen, spliceosome inhibition project, cell-based, HEK293, splice +/- reporter (AID 1101).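 Further: HEK293 cells carrying a splicing-competent luciferase reporter gene; test concentration not given here.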 The note with it: luminescence, 24 h, higher = more signal, called active from +8 up or from −8 down.
The target of test [5] is Fibroblast growth factor 10 (Homo sapiens) (UniProt O15520). As to the kind of experiment: FGF10 binders on small-molecule microarrays, primary screen, biochemical, small-molecule microarray, 635 nm fluorescence (AID 1102). The note with it: FGF10 binding, fluorescence 635 nm, higher = more signal.
Fibroblast growth factor 10 (Homo sapiens), sequence (O15520 whole entry, looked up): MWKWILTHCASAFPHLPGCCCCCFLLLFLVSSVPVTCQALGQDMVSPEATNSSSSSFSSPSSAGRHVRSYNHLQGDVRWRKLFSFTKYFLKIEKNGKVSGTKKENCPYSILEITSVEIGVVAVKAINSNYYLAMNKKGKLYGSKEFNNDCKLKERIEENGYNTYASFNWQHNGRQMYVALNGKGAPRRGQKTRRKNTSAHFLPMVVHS
For test [6], the system named is glycogen synthase kinase-3 (GSK3A per assay name; protocol says GSK3B). Kind of test: GSK3 binders on small-molecule microarrays, primary screen, biochemical, small-molecule microarray, 635 nm fluorescence, GSK3A (AID 1103). Further: the record names both GSK3A and GSK3B. The note with it: small-molecule microarray binding, fluorescence 635 nm; higher = more signal.
The target of test [7] is Epidermal growth factor receptor (Homo sapiens) (UniProt P00533). As to the kind of experiment: EGFR binders on small-molecule microarrays, primary screen, biochemical, small-molecule microarray, 635 nm fluorescence (AID 1104).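 Further: score merges 667 nm emission intensity with spot signal to noise over triplicate slides.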 As to conditions: EGFR binding, higher = more signal.
Epidermal growth factor receptor (Homo sapiens), sequence (P00533 whole entry, looked up): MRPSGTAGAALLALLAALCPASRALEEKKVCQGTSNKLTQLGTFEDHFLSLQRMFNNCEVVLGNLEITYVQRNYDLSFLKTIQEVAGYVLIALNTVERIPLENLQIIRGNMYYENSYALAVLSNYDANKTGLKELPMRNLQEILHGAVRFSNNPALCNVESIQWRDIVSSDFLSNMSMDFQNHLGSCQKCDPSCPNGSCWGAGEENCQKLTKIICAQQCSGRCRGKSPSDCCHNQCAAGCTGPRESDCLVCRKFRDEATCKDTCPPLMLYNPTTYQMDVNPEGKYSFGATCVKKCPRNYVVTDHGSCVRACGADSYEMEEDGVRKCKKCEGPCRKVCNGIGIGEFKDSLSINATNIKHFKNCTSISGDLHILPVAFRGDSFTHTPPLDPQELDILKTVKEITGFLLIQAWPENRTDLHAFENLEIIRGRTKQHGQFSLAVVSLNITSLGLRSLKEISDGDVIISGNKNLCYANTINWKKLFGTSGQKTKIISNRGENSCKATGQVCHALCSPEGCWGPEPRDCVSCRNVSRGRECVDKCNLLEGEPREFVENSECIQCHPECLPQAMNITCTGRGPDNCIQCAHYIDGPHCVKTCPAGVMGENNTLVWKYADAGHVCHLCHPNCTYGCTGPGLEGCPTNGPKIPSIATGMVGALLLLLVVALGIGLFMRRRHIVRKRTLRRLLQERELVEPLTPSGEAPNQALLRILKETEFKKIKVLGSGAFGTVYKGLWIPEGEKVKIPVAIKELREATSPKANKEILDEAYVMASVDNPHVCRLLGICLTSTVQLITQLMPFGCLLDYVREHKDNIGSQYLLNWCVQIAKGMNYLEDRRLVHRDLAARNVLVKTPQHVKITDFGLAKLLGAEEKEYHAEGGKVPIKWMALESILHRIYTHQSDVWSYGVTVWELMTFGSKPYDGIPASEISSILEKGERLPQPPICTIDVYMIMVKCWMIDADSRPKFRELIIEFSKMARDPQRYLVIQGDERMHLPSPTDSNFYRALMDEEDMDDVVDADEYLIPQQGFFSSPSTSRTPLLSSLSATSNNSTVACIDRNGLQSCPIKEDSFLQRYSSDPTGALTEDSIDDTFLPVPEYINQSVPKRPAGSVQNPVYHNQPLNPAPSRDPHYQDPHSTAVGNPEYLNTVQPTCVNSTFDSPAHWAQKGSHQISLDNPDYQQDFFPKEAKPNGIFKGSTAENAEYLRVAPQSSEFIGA
The target of test [8] is Follistatin-related protein 3 (Homo sapiens) (UniProt O95633). As to the kind of experiment: FSTL3 binders on small-molecule microarrays, primary screen, biochemical, small-molecule microarray, 635 nm fluorescence (AID 1105).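 Further: score merges emission near 667 nm and signal to noise per printed spot across three slides.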 As to conditions: FSTL3 binding, higher = more signal.
Follistatin-related protein 3 (Homo sapiens), sequence (O95633 whole entry, looked up): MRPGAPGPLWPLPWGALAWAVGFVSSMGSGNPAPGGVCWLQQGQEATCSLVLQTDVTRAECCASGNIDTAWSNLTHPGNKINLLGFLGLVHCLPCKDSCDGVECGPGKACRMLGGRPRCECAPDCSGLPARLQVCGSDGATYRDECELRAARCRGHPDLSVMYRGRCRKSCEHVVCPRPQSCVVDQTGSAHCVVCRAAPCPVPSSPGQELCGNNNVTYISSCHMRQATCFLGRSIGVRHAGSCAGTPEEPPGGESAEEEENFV
For test [9], the target named is Dickkopf-related protein 1 (Homo sapiens) (UniProt O94907). As to the kind of experiment: DKK1 binders on small-molecule microarrays, primary screen, biochemical, small-molecule microarray, 635 nm fluorescence scan (AID 1106).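 Further: score merges emission near 667 nm with signal to noise over three replicate slides.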 As to conditions: DKK1 binding, higher = more signal.
Dickkopf-related protein 1 (Homo sapiens), sequence (O94907 whole entry, looked up): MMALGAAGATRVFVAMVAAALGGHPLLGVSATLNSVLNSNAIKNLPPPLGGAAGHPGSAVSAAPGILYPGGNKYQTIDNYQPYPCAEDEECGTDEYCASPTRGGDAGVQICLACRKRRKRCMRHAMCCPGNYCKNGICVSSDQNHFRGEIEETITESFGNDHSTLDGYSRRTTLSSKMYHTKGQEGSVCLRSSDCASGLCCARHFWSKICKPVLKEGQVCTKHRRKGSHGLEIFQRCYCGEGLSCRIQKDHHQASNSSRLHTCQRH
Test [10] deals with Inhibin beta A chain (activin A). Kind of test: INHBA (activin A) binders on microarrays, primary screen, biochemical, small-molecule microarray, 635 nm fluorescence scan (AID 1107).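 Further: mouse activin A protein probed at 4.33 µg/mL on printed slides; score merges bound-protein fluorescence near 667 nm with spot signal-to-noise.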 The note with it: small-molecule microarray binding, higher = more signal.
Test [11] has as its system Human papillomavirus type 1a protein E7 (residues 44-93). Kind of test: HPV1a E7 fragment binders on microarrays, primary screen, biochemical, small-molecule microarray, residues 44-93, 635 nm fluorescence (AID 1108).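 Further: E7 fragment applied at 1 µg/mL in TBST for 1 h at 4 C; score combines spot fluorescence with its signal to noise ratio.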 The note with it: small-molecule microarray binding, fluorescence 635 nm; higher = more signal.
A short description of test [12]: modulators of HCV replicon luciferase signal, primary screen, HCV replication inhibitor project, Huh7 cells, luciferase reporter (AID 1109).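 Further: huh7 hepatoma cells harbouring a luciferase neomycin HCV replicon reporter; luciferase luminescence as measure of HCV replicon replication; test concentration not given here.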 The note with it: 48 h, higher = more signal. A general note: In antiviral work, replicon cells carry a viral genome segment that copies itself.
In test [13] the target is Left-right determination factor 2 (Homo sapiens) (UniProt O00292). Kind of test: LEFTY2 binders on small-molecule microarrays, primary screen, biochemical, small-molecule microarray, 635 nm fluorescence scan (AID 1110). As to conditions: LEFTY2 binding, higher = more signal.
Left-right determination factor 2 (Homo sapiens), sequence (O00292 whole entry, looked up): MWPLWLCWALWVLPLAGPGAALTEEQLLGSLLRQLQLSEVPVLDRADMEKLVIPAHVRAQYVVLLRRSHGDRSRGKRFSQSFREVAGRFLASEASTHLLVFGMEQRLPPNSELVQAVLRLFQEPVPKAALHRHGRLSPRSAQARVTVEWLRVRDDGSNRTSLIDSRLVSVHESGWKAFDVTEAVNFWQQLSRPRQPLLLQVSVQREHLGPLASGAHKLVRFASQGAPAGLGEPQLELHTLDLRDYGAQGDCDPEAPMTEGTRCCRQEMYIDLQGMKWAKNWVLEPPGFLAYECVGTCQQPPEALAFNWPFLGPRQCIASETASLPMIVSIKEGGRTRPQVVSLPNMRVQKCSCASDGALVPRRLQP
The target in test [14] is Calmodulin-1 (Homo sapiens) (UniProt P0DP23). Kind of test: CALM1 binders on microarrays, EGTA buffer, profiling panel, biochemical, small-molecule microarray, Cy5-labelled CALM1 (AID 1111).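 Further: labelled calmodulin applied in Tris saline Tween buffer holding calcium plus EGTA and DTT.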 The note with it: Cy5-CALM1 binding fluorescence, higher = more signal.
For test [15] the target is unchanged. Kind of test: calcium-bound CALM1 binders on microarrays, profiling panel, artefact control for SMM control-protein annotation, biochemical, small-molecule microarray, Cy5-labelled CALM1, plus calcium (AID 1112).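 Further: score merges spot fluorescence with signal to noise from triplicate slides.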 The note with it: Cy5-CALM1 binding fluorescence, higher = more signal.
Test [16] can be described thus: small-molecule microarray binders of probe aWnt5a, primary screen, biochemical, biotinylated probe, 635/667 nm fluorescence (AID 1113).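 Further: score merges 667 nm fluorescence intensity with signal-to-noise per printed feature.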 The note with it: higher = more signal.
The nature of test [17]: small-molecule microarray binders of probe aShh, primary screen, biochemical, biotinylated probe, 635/667 nm fluorescence (AID 1114).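 Further: probe is biotin-labelled aShh protein from a stem cell growth factor screen; measures binding of labelled protein to compounds printed on the slide; score merges feature fluorescence at 667 nm with signal-to-noise.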 As to conditions: higher = more signal.
Test [18] can be described thus: small-molecule microarray binders of probe aNog, primary screen, biochemical, biotinylated probe, 635/667 nm fluorescence (AID 1115).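 Further: probe is biotinylated aNog protein used at 0.15 µg/mL for 1 h at 4 C; z-score combines 667 nm fluorescence of each spot with its signal to noise.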 The note with it: higher = more signal.
Test [19] concerns the target Torsin-1A-interacting protein 1 (Homo sapiens) (UniProt Q5JTV8). As to the kind of experiment: LAP1 binders from COS7 cell lysate, primary screen, small-molecule microarray, 635/667 nm fluorescence (AID 1116). The note with it: COS7-hLAP1 lysate binding, 635 nm fluorescence, higher = more signal.
The target in test [20] is Alpha-bungarotoxin (Bungarus multicinctus) (UniProt P60615). As to the kind of experiment: alpha-bungarotoxin binders on microarray, profiling panel, artefact control for SMM control protein annotation, biochemical, small-molecule microarray, Alexa647 label, 635/667 nm fluorescence (AID 1117). As to conditions: alpha-BTX-A647 binding fluorescence, higher = more signal.
Alpha-bungarotoxin (Bungarus multicinctus), sequence (P60615 whole entry, looked up): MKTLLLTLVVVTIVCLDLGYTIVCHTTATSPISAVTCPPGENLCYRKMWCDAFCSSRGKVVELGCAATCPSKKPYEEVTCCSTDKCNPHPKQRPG

Torsin-1A-interacting protein 1 (Homo sapiens), sequence (Q5JTV8 whole entry, looked up): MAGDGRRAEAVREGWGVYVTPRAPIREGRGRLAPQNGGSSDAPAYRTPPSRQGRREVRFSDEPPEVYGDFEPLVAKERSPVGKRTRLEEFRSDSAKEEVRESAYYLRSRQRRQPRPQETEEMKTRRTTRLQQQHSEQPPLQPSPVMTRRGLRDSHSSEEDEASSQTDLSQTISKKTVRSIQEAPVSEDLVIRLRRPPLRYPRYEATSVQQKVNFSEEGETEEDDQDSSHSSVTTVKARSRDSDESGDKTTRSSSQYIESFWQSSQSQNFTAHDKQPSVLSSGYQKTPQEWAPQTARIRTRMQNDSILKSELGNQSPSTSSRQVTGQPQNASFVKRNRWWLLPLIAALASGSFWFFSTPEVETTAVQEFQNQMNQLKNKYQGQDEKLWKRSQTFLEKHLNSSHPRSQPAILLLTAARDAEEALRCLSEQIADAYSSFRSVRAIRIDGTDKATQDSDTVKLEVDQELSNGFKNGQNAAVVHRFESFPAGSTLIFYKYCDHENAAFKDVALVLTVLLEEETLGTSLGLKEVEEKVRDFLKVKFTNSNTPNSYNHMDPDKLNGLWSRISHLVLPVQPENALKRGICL

For the compound `CN1C(=O)C2C=CC(C(O)COCc3ccccc3)N(Nc3ccc([N+](=O)[O-])cc3[N+](=O)[O-])C2C1=O` (stereo not given), the composite z-score in test [1] was 0.111; in [2], 0.753; in test [3], 0.888; in test [5], -0.0198; in test [6], -0.443; in test [7], -1.04. Besides, the composite z-score in [8] is -0.381; in test [9], -0.82; in [10], 1.13; in test [11], 0.826; in test [13] it was -0.759; in test [14] it was -0.528. The composite z-score in [15] was -0.626; in test [16], 0.173; in test [17] it was -0.328; in [18], 0.702; in test [19] it was 0.503; in test [20], 0.814. The z-score is 0.806 (inactive) in test [4] and -0.295 in test [12].

As to `COCCOC(=O)N1C(=O)[C@@]2(c3cc(C#CCCO)ccc31)[C@H](c1ccc(O)cc1)N1[C@H](c3ccccc3)[C@H](c3ccccc3)OC(=O)[C@H]1[C@@H]2C(=O)NC[C@H](O)c1ccccc1`, the composite z-score is 1.16 in [1]; -0.0668 in test [2]; -0.0755 in test [3]; 0.758 in test [5]; 0.733 in test [6]; 0.0103 in test [7]. In addition, the composite z-score in test [8] came out at 0.491; in test [9], 0.143; in [10], 0.48; in test [11] it was 0.495; in [13], 0.285; in test [14], 0.212. Also, the composite z-score in [15] is 0.0658; in [16], -0.027; in [17] it was 0.204; in [18], 1.05; in [19], 0.981; in test [20] it was 0.367. Besides, the results for the z-score in [4] and in [12] were 0.49 (inactive) and -1.02, respectively.

For the compound `O=C1NC(=O)C2C1C=CC(C(O)C(c1ccccc1)c1ccccc1)N2Nc1ccccn1` (stereo not given), the composite z-score in test [1] is 0.737; in [2], 1.25; in test [3], 1.15; in test [5], 0.909; in [6], -0.145; in test [7], 0.457. The composite z-score in [8] was 0.503; in [9], 0.593; in test [10], 1.32; in test [11], -1.31; in [13], 0.702; in test [14], -0.67. Moreover, the composite z-score in [15] is 0.295; in test [16] it was 0.278; in test [17], -0.119; in test [18], 0.328; in [19], 1.63; in test [20], -0.143. The z-score in [4] was 0.864 (inactive); in test [12] it was -0.246.

On to `[N-]=[N+]=NCc1ccccc1C[C@]1(C(=O)N2CCCCC2)COC(c2ccc(OCCCO)cc2)=N1`, for which the composite z-score in [1] was 0.314; in test [2], 0.0279; in [3], 0.552; in test [5], 0.786; in test [6], 1.02; in [7] it was 1.1. In addition, the composite z-score in test [8] is 0.636; in test [9], 0.221; in test [10], -0.297; in test [11] it was 0.288; in test [13], 0.227; in test [14], 0.103. Besides, the composite z-score in test [15] is -0.171; in test [16], -0.255; in test [17], 0.262; in test [18], -0.694; in test [19], 2.29; in test [20], 0.49. In addition, the values for the z-score in [4] and in [12] were 0.0234 (inactive) and -2.57, respectively.

Take `O=C1c2ccccc2[C@](Cc2ccccc2I)(C(=O)NCCN2CCOCC2)[C@H](c2ccc(CO)cc2)N1Cc1ccccc1C(F)(F)F`: the composite z-score is 0.655 in test [1]; -0.0516 in [2]; 0.358 in test [3]; 0.275 in test [5]; 0.484 in [6]; -0.288 in test [7]. Besides, the composite z-score in test [8] was 0.276; in test [9], -0.419; in [10] it was 0.734; in [11], 1.4; in test [13] it was -0.325; in [14], 0.799. The composite z-score in [15] was 0.492; in [16], -0.0721; in [17], -0.221; in [18], -0.43; in test [19], 0.598; in test [20] it was 0.787. Also, the z-score was -0.0322 (inactive) in test [4] and -2.44 in test [12].
